Among all 69,000 compounds or so, about 8,600 (12%) showed an effect of 50% or more. Many of the other results were omitted from the sample, so strong results are more common in it than they were.

The subject of the test is Plasmodium berghei. The experiment in a line: Screen against P. berghei liver stage (PbLuc), transformed with Luciferase, at 10uM. Format: functional, HepG2. To be noted: tested at 10 uM.
For `Cc1nc(CN2CCCC(Nc3ncnc4c3CCC4)C2)no1` (centres undefined), the INHIBITION was 85.1%.

`CCCNC(=O)c1[nH]nc(C2CC2)c1Br`: the INHIBITION amounted to -59.9%. In the case of `COc1ccc(CN2CCC(c3nccnc3-n3ccnc3)CC2)cc1` it was 35.2%; in that of `CCNC(=O)CN1CCN(c2cc(C)nc(-c3ccncc3)n2)CC1`, 48.1%; in that of `COc1ccc(C(C#N)NC(=O)Cc2ccc(F)c(F)c2)c(OC)c1` (centres undefined), 17.7%. In the case of `CCN(CC)S(=O)(=O)N1CCCC(c2nccn2Cc2ccncc2)C1` (centres undefined) it was 70.1%; in that of `Cc1cc(-c2cc3nc(C)c(C)c(NCC4COCCO4)n3n2)no1` (centres undefined), 8.57%; in that of `CCc1ncnc(N2CCOCC2CCO)c1F` (centres undefined), 6.94%. On to `Cc1nnc(NC(=O)CN2CCCC(c3ccn[nH]3)C2)s1` (centres undefined), for which the INHIBITION was determined as 47.1%. With `CSCCC(Nc1nc(C)cc(C)n1)C(=O)NCC1CCOCC1` (centres undefined) the figure was 25.2%. With `Cc1ccc(Oc2ccc(NC(=O)NCC3CCOC3)cn2)cc1C` (centres undefined) the figure was 58.2%; with `CCC(O)CN(Cc1cccc(C(=O)N(C)C)c1)c1ccccc1` (centres undefined), 2.93%. With `CCc1noc(C(C)N2CCN(CCOCC(F)(F)F)CC2)n1` (centres undefined) the figure was -5.545%; with `COc1ccc(-c2cc(C3CCNCC3)nc(C)n2)cc1`, -29.9%.

`COC(=O)c1cc(C(=O)N2CCN(C)CC2)n(-c2ccccc2)n1`: the INHIBITION was 30.2%. Regarding `Cc1cccc2nc(CN3CCCC3Cn3cccn3)cn12` (centres undefined), the INHIBITION is 19.4%. In the case of `O=C(COCc1nc(-c2ccncc2)no1)N1CCOCC1` it was 1.06%. With `C[C@@H]1C[C@@H]2CCN(Cc3nccs3)C[C@H]2O1` the figure was 40.8%; with `COCC1CC2(CCN(Cc3cccnc3)CC2)CN1c1ncccn1` (centres undefined), 22.2%; with `COc1ccc(CN2CCCC(N3CCCC3)C2)cc1Cn1cncn1` (centres undefined), 34.1%. With `CCn1nc(C)c(CCNC(=O)C2CCCN(C3CCCC3)C2)c1C` (centres undefined) the figure was -23.4%; with `O=C(N1CCCC1)N1CCN(CC2CC2)c2ncccc2C1`, 20.5%; with `CN(C(=O)CNC(=O)CC(C)(C)C)C1CCN(c2ccccn2)CC1`, -11.5%. With `O=C(NC1CC1)c1cc(Cl)ccc1-n1cnnn1`, the INHIBITION stood at -3.59%. In the case of `CCc1ccccc1OCCN(C)C(=O)CCN1CCCCO1` it was 69.3%. Regarding `COc1nc2ccn(CCc3cnccn3)c(=O)c2cc1C#N`, the INHIBITION was 72.6%. In the case of `Cc1cnc(N2CCC[C@@H]3CN(CC(=O)N(C)C)C[C@@H]32)nc1` it was 52.3%; in that of `CC1CCN(CCCNS(=O)(=O)c2cccc(F)c2)CC1`, -14.9%; in that of `Cc1ccc(CN2CCN(Cc3ccc4nonc4c3)CC2=O)cc1`, 5.78%. Take `Cc1ccc(CN2CCN(Cc3ccncc3)[C@@H]3CS(=O)(=O)C[C@@H]32)cc1`: the INHIBITION turned out to be 36.7%. With `CN(CCn1ccnc1-c1ccccn1)S(C)(=O)=O` the figure was -36%; with `CC(C(N)=O)N1CCc2onc(-c3cccc(F)c3)c2C1` (centres undefined), 18.2%. In the case of `CN(C)CCN1CCOCC2(CCCN(C(=O)c3ccccn3)C2)C1` (centres undefined) it was 54.7%. In the case of `O=C(NC[C@]12COC[C@H]1CN(C1CCOCC1)C2)c1ccco1` it was 38.7%; in that of `CNC(=O)N1CC[C@@H]2CN(Cc3ccccc3)S(=O)(=O)[C@@H]2CC1`, 23.1%.

Turning to `NC(=O)C1CCCN(Cc2c(-c3ccco3)[nH]c3ncccc23)C1` (centres undefined), the INHIBITION was 61.4%. In the case of `CC(C)Nc1nc(O)cc(C(C)n2ncc3ccccc3c2=O)n1` (centres undefined) it was 29.9%; in that of `O=C(NCC1(O)CCOCC1)c1ccc(F)cc1`, 54.8%; in that of `c1cnnc(N2CCCC2CNCCc2cccs2)c1` (centres undefined), 91%. For `CCc1cc(N2CCC(N[C@@H]3CS(=O)(=O)C[C@H]3O)CC2)nc(N(C)C)n1`, the INHIBITION was 35.3%. With `Cc1nnc(CN(Cc2cccc3c2OCO3)CC2CCCO2)n1C` (centres undefined) the figure was -31.5%; with `Cc1noc(C)c1CC(=O)N1CCC(Nc2cccnn2)CC1`, 17.883%. Consider `Cc1cnn(CC2CCCCN2C(=O)CCCc2nc(C)no2)c1` (centres undefined), for which the INHIBITION is 11.3%. Regarding `O=C1NC2(CCN(CC(=O)N3CCOCC3)CC2)Nc2ccc(Br)cc21`, the INHIBITION is 23.89%. On to `Cc1nc(CN2CCN(c3cc(CCN)ncn3)CC2)cs1`, for which the INHIBITION is 17.2%. With `Cc1ccc(-n2ncc(C(=O)NC3CC(C)(C)NC(C)(C)C3)c2N)cc1` the figure was -21.1%; with `Cn1cccc1C(=O)N1CC[C@H]2[C@@H]1CCC(=O)N2c1ccccc1`, 43.8%. Turning to `Cc1c(C2CC(=O)Nc3c2cnn3C(C)(C)C)cnn1C` (centres undefined), the INHIBITION is on record as -56.7%. In the case of `Cc1cccc(-n2c(C)cc(C(=O)NS(C)(=O)=O)c2C)c1` it was 9.14%. In the case of `N#Cc1cnc2cc(F)cc(F)c2c1NC1CCN(CC(N)=O)CC1` it was -71.1%; in that of `CCc1nnsc1C(=O)N1CCCC1c1c(C)nn(C)c1OC` (centres undefined), -25.8%; in that of `O=C([C@H]1CC[C@@H]2[C@@H](CCN2Cc2nccs2)O1)N1CCOCC1`, -1.12%. With `O=C(Cc1cccs1)N1CCCC(CNS(=O)(=O)Cc2ccccc2)C1` (centres undefined) the figure was 73.6%; with `O=C(NCCCO)NCCc1cc(F)ccc1F`, 22.6%.

The values above are taken from ChEMBL document CHEMBL4513216, “Probing the Open Global Health Chemical Diversity Library for Multistage-Active Starting Points for Next-Generation Antimalarials” (ACS Infect Dis, 2020).
